Bioassay records (PubChem BioAssay)
Most compounds without a hit are left out; they make up all but 8.9% or so of the library.
12-hLO inh – qHTS Assay for Inhibitors of 12-hLO (12-human lipoxygenase); purified 12-hLO, xylenol orange hydroperoxide absorbance; Potency, µM (top dose mostly 57.1 µM), without a hit: at the highest dose activity change, negative = inhibition, most hits filed as inhibitors; actives 0.12% (n = 150,000); also: potency is read from the fitted curve at half-maximal effect; nearly all actives have a fitted effect of over 55% in size
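Xylenol orange chromogenic assay: hydroperoxide from 12hLO oxidises Fe(II), giving red-shifted Fe(III)-XO absorbance. Conditions: 150 nM enzyme, 40 uM arachidonic acid, 25 mM Hepes pH 7.0, 0.01% Triton X-100, 30 min, room temperature.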
NPSR antagonist – qHTS Assay for Antagonists of the Neuropeptide S Receptor: cAMP Signal Transduction; actives 1% (n = 220,000); CHO-NPSR cells, cAMP TR-FRET, antagonist mode; Potency, µM (titrated, usually from 38.3 µM), inactives show at the highest dose activity change, negative = inhibition, hits mostly inhibitors; Q6W5P4; also: potency is read from the fitted curve at half-maximal effect; nearly all actives have a fitted effect of over 50% in size
Target sequence (Q6W5P4 whole entry, looked up): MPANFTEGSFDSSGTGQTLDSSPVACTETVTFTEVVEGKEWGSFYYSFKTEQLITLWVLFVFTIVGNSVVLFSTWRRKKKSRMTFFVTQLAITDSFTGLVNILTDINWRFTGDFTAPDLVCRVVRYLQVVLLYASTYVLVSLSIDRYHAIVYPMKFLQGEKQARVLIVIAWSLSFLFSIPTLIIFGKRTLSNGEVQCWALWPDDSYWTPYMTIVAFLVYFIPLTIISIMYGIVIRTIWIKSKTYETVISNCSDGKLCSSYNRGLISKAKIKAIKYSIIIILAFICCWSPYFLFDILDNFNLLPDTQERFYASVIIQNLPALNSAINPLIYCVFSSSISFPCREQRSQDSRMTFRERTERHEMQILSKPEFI
ALDH1A1 inh – qHTS Assay for Inhibitors of Aldehyde Dehydrogenase 1 (ALDH1A1). Potency, µM (titrated, usually from 75.3 µM), for the others: at the top dose activity, negative = inhibition, actives largely listed as inhibitors. Purified ALDH1A1, NADH fluorescence, propionaldehyde substrate. actives 7.3% (n = 220,000); active = well fitted inhibition curve with a large enough effect, not every such curve was filed as active; inconclusive = small, poorly fitted or top-dose-only effect, or another doubt; inactive = no such curve, though single readings can be large or run the other way;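 also: potency is read from the fitted curve at half-maximal effect; plate controls were no enzyme wells and a reference inhibitor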
HPGD inh – qHTS Assay for Inhibitors of HPGD (15-Hydroxyprostaglandin Dehydrogenase); 15-hydroxyprostaglandin dehydrogenase [NAD(+)] (Homo sapiens), P15428; purified HPGD, NADH fluorescence kinetic, PGE2 substrate; Potency, µM, inactives show at the highest dose activity change, negative = inhibition, hits mostly inhibitors; actives 4.3% (n = 150,000); AID 894, 2007; active = well fitted inhibition curve with a large enough effect, not every such curve was filed as active; inconclusive = small, poorly fitted or top-dose-only effect, or another doubt; inactive = no such curve, though single readings can be large or run the other way; also: potency is read from the fitted curve at half-maximal effect
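20 nM HPGD preincubated 15 min at room temperature with compound in 50 mM Tris-HCl pH 8, 0.01% Tween 20. Started with 1 mM NAD+ and 30 uM prostaglandin E2; NADH fluorescence (360/450 nm) read 5 times over 30-s intervals, last minus first.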
IMPase Li cell – qHTS Assay for Identifying the Cell-Membrane Permeable IMPase Inhibitors: Potentiation with Lithium; CHO-M1 cells, IP1 TR-FRET (IP-One), carbachol + lithium; Potency, µM (titrated, usually from 59.4 µM), inactives show top-dose activity, negative = IMPase inhibition, hits mostly inhibitors; actives 0.35% (n = 210,000);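 also: IP1 builds up when IMPase is blocked and the TR-FRET signal falls; potency is read from the fitted curve at half-maximal effect; plate controls were basal vehicle for no effect and high inhibitor control for full effect; nearly all actives have a fitted effect of over 50% in size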
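Steps: plate 2000 CHO-M1 cells per well and culture 16–30 h; add compound and lithium; incubate 30 min, 37C; add d2-IP1 tracer and Eu cryptate anti-IP1 antibody in lysis buffer; read after 10 min at room temperature.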
IMPase inh – qHTS Assay for Identifying the Cell-Membrane Permeable IMPase Inhibitors; CHO-M1 cells, IP1 accumulation, HTRF TR-FRET ratio; 120,000 tested, under 10 active; inhibition (IP1 accumulation), % at 46.1 µM; active = well fitted curve in the direction sought with a large enough effect in the signal ratio, not every such curve was filed as active; inconclusive = small, poorly fitted or top-dose-only effect, or a change in a side signal; inactive = no such curve, though single readings can be large or run the other way; the % refers to the signal ratio;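 also: cells stimulated with carbachol in lithium chloride buffer; plate controls were DMSO basal wells for no effect and reference inhibitor wells for full effect; higher means more IMPase inhibition seen as more IP1 and lower FRET ratio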
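Cellular IMPase inhibition is scored as a rise in cytosolic IP1, detected by competitive TR-FRET between d2-labelled IP1 and a europium anti-IP1 antibody. M1-expressing CHO cells were stimulated with carbachol for 30 min at 37C, with lithium (50 mM LiCl) present in the buffer.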
Starred values were filed as active, the others as inactive; ? = inconclusive; . = not tested or not shown; [ ] = remark or other dose. Unless noted, calls follow the shape of the dose curve; as a rule, active = well fitted curve in the direction sought with a large enough effect; inconclusive = small, poorly fitted or top-dose-only effect, or another doubt; inactive = no such curve, though single readings can be large; an effect the other way counts as inactive or inconclusive. Unless noted, % is scaled to controls: 0 for no effect and ±100 for the full control effect.

SMILES | 12-hLO inh | NPSR antagonist | ALDH1A1 inh | HPGD inh | IMPase Li cell | IMPase inh
CC1(C)CC(=O)C(C=Nc2cccnc2/N=C/C2=C(O)CC(C)(C)CC2=O)=C(O)C1 | . | 17% | 2.2µM* | . | 5% | .
CCc1ccc(NC(=O)c2ccc(C3SCC(=O)N3CCc3ccccc3)cc2)cc1 (centres undefined) | -5% | -28%[46.1 µM] | ? | -7% | 50%[38.3 µM] | 6
C#CCN1C(=O)S/C(=C/c2cc(C)n(CC)c2C)C1=O | -1% | ? | 7.5µM* | . | . | -4
O=C(CN1CCN(Cc2ccccc2)CC1)Nc1ccccc1-c1ccccc1 | . | ? | 11µM* | . | 22% | .
COc1ccc(S(=O)(=O)NCC2CCCN(C(=O)c3cccs3)C2)cc1 (centres undefined) | . | 2% | 1.1µM* | . | 5% | .
N=C1[C@@H](O)[C@]2(I)c3ccccc3N3C(=N)[C@H](O)[C@@H]4c5ccccc5N1[C@@H]4[C@@H]32 | -17%[11.4 µM] | . | -4%[13.5 µM] | 4µM* | -9% | .
COc1ccc(C2CC(=O)C3=C(C2)Nc2ccccc2NC3c2coc3ccccc3c2=O)cc1OC (centres undefined) | -3% | 10% | 10µM* | -10% | 9% | .
COc1nsnc1NS(=O)(=O)c1ccc(NC(=S)NC(=O)c2cccnc2)cc1 | . | -8% | 20µM* | . | -1% | .
CCOc1cc(C=O)cc(Br)c1OCC(N)=O | . | -1% | 7.9µM* | . | 0% | .
CSc1nsc(/C=C/Nc2ccc(O)cc2C)c1C#N | . | -25% | 25µM* | . | -4% | .
CCOC(=O)c1c(NC(=O)C[n+]2ccc(Cc3ccccc3)cc2)sc(C)c1C | . | -27% | 0.71µM* | . | 12% | .
COc1cc(/C=C(\NC(C)=O)C(=O)Nc2cccc(O)c2)ccc1OC(C)=O | 7% | 11% | 0.089µM* | -13% | -2% | .
CCCn1nnc(NC(=O)c2cc(Br)cc(Br)c2OC)n1 | -3% | -3%[46.1 µM] | 11µM* | . | . | 8
O=C(c1ccco1)N1CCN(C(=O)N2CCOCC2)CC1 | 2% | -2%[46.1 µM] | 32µM* | -11% | -10%[38.3 µM] | -1
Cc1cccc(C2CN(C)CCc3c2cc(O)c(O)c3Cl)c1 (centres undefined) | . | -12%[46.1 µM] | 11% | -6% | 12% | .
CCN(CC)C(=O)C1CCCN(Cc2ccc3c(c2)OCO3)C1 (centres undefined) | -1% | -9%[46.1 µM] | -11% | -9% | -13%[38.3 µM] | 7
Cc1cccc(NC2=C/C(=N/S(=O)(=O)c3cccs3)c3ccccc3C2=O)c1 | 0% | 5µM* | -1% | -13% | -7% | .
CCN(CC(=O)NCc1ccc(F)cc1)Cc1nc2cc(Cl)ccc2c(=O)[nH]1 | -6% | -5%[46.1 µM] | 22µM* | 32µM* | 28%[38.3 µM] | 12
CCOc1ccc(NC(=O)C2CCC(CNc3c(N4CCC(C)CC4)c(=O)c3=O)CC2)cc1 (centres undefined) | . | -4% | 7% | . | . | .
O=C(COc1ccc(-c2ccccc2)cc1)N1CCCC1 | . | 14% | 13µM* | . | 12% | .
S=C(Nc1ccccn1)NC1CCCC1 | . | -20% | ? | . | 23% | .
CCOC(=O)c1sc(=S)n(C)c1NC(=O)c1ccc(OC)cc1 | . | -3% | . | . | . | .
COc1ccc(C2C(C(=O)NCc3ccco3)CCC(=O)N2c2ccc(OC)cc2)cc1 (centres undefined) | -1% | -2%[46.1 µM] | 11µM* | 3% | -7%[38.3 µM] | -6
CCCCC(O)(CCCC)C(=O)NN(C(=O)OCC)c1ccccc1 | 2% | -5% | -11% | 2% | 14% | -3
